Measured values reported in PubChem BioAssay (EPA / NIEHS).
Inconclusive results are not listed. The source made the active and inactive calls. The calls were made as follows, unless noted: active = hit-call score of the fitted dose curve at least 0.9, where 1 is the maximum; inactive = score below 0.9.

Test system: SRD5A2 (gene 6716)
Assay: CCTE_Deisenroth_5AR_NBTE_ratio: CCTE's 5alpha-reductase NanoBRET Target Engagement Assay - Ratio, Deisenroth Lab (AID 2284322)
Settings: actives raise or lower the signal
Outline: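 HEK293T cells transiently expressing an SRD5A2-NanoLuc fusion (20 h post-transfection) were exposed to test chemical (10 nM - 29.9 uM, 8 points) for 3 h, then testosterone tracer for a further 2 h. Acceptor/donor BRET ratio was fitted bidirectionally against DMSO baseline.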
With `C[C@]12C=CC3=C4CCC(=O)C=C4CC[C@H]3[C@@H]1CC[C@@H]2O` the outcome was “inactive”.
For `CCC[CH2][Sn]([Cl])([CH2]CCC)[CH2]CCC`, the AC50 was 16.8 µM (active).
With `CC(C)(O)c1cnn2c(-c3ccc(F)c(-c4c(F)cccc4C#N)c3)cnc2n1` the AC50 was 13.5 µM (active).
In the case of `Cc1ccc(N)c(N)c1`, the AC50 is reported as 22.7 µM (active).
For `COc1cc(C=O)cc2c1[C@H](COC(N)=O)[C@]1(OC(C)=O)ON2C[C@H]2[C@@H]1N2C(C)=O`, the outcome was “inactive”.
For `Cc1cc(N=Nc2ccccc2C)ccc1N`, the AC50 was 50 µM (active).
For `Nc1ccc(N=Nc2ccccc2)cc1`, the AC50 was 50 µM (active).
In the case of `[Cl-].[Cl-].[Hg+2]`, the AC50 is reported as 75.4 µM (active).
For `CCCCCCCCn1sccc1=O`, the AC50 was 71.1 µM (active).
With `c1ccc2c(c1)-c1cccc3cccc-2c13` the outcome was “inactive”.

Test system: not listed separately
Assay: VALA_TUBHUV_Antagonist_TubuleLength: VALA Sciences human Umbilical Vein Endothelial Tubule Formation (TUBHUV) Antagonism Assay (AID 2284325; active = hit-call score of the fitted dose curve at least 0.9, where 1 is the maximum)
Settings: not given
Outline: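 Tubule length was imaged via CD31 immunofluorescence after a further 3-day compound exposure in 10 ng/ml VEGF, following 3-day pre-culture of HUVEC with HDF at 1:3. Vehicle 0.1% DMSO; suramin (100 uM) inhibition control.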
In the case of `CO[C@@H]1[C@H](OC(=O)NC(=O)CCl)CC[C@]2(CO2)[C@H]1[C@@]1(C)O[C@@H]1CC=C(C)C`, the outcome is reported as “inactive”.
With `Oc1ccc2ccc3cccc4ccc1c2c34` the outcome was “inactive”.
For `O=P(OCCCl)(OCCCl)OCCCl`, the outcome was “inactive”.

Test system: not listed separately
Assay: TAMU_PeakParms_SingleDonor1434_Asystole: Texas A&M University (TAMU) 1.5-hr Human Induced Pluripotent Stem Cell (iPSC)-derived Cardiomyocytes Calcium (Ca+2) Flux Assay for Cardiotoxicity: Asystole (quiescence of beating) (AID 2284328; active = hit-call score of the fitted dose curve at least 0.9, where 1 is the maximum)
Settings: not given
Outline: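 Average Ca2+-flux peak frequency (beats/s) was recorded in single-donor iPSC-derived cardiomyocytes after 90 min exposure (0.2–100 uM final, 0.5% DMSO). Asystole POD set as EC95 against DMSO, no preprocessing.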
In the case of `ClC1=C(Cl)[C@]2(Cl)[C@H]3[C@H]([C@@H]4C=C[C@H]3C4)[C@@]1(Cl)C2(Cl)Cl`, the outcome is reported as “inactive”.
With `CC(C)(C)C(O)(CCc1ccc(Cl)cc1)Cn1cncn1` (stereo not drawn) the outcome was “inactive”.
For `Clc1ccc(C(c2ccc(Cl)cc2)C(Cl)(Cl)Cl)cc1`, the outcome was “inactive”.
For `c1ccc(N=Nc2ccccc2)cc1`, the outcome was “inactive”.
In the case of `CCCCCCCCn1sccc1=O`, the outcome is reported as “inactive”.
